Test results published in PubChem BioAssay AID588827 (Broad Institute, 2011).
The whole screen tested about 2,400 compounds, of which about 20 (0.8%) were called active. Inconclusive results (about 19%) are left out.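 The calls were made as follows: active = fitted half-maximal concentration for signal decrease at or below twice the top tested dose, in every repeat run; inconclusive = repeat runs disagree, or flat partial inhibition, or poor fit; inactive = all runs flat, wrong-direction or potency beyond limit.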 A selection follows. Measured potencies and affinities stand elsewhere.

Experiment: GFP reporter loss versus dox-driven RFP – NIH3T3 R4 cells, cherry-pick, set 4, dose response (AID 588827);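 also: 0% = neutral control wells and -100% = didemnin B at 400 nM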
Details: NIH3T3 R4 HSF-1 GFP reporter, heat shock, 48 h; series mostly up to 19.5 µM; activity change, negative = inhibition: at the top concentration

Activity change, negative = inhibition, inactive:
COc1ccc2nnc(-c3ccc(C(F)(F)F)cc3)n2n1 -29%, O=C1CCCC/C1=N\Nc1ccc(C2CCCCC2)cc1 -12.6%, COc1ccc(C(=O)C2CCCN(S(=O)(=O)c3ccccc3F)C2)c(C)c1 (stereo not given) -19.3%, Cc1cc(S(=O)(=O)N2CCN=C2c2ccccc2)c(C)cc1Cl -13.8%, COc1cc(/C=N/N=C2/C(=O)Nc3ccccc32)cc(OC)c1O -6.39%, O=C(NCc1ccco1)C(=O)NCC(c1ccco1)N1CCOCC1 (stereo not given) -10.2%, CCOC(=O)C1(CCOc2ccccc2)CCN(Cc2cccc(-n3cccn3)c2)CC1 19%, CC(=O)N/N=C(\C)CC(=O)NC(C)(C)C 6.32%, C=CCn1c(C)cc(C(=O)CSc2nnc(NC(C)C)s2)c1C -14.3%, CCCCN1CNC(=S)N(c2ccc(C(=O)OCC)cc2)C1 -9.47%, COc1ccc(-c2oc3ccccc3c2C(=O)Oc2ccccc2)cc1 0.138%, Cc1ccc(-c2nn(-c3ccccc3)cc2CN(C)C(=O)CCC(=O)O)cc1C -15.5%, O=[N+]([O-])c1cccc(-c2nnc(-c3ccccc3)o2)c1 -13.4%, Cc1ccc(C(=O)N/C(=C/c2ccco2)C(=O)Nc2cccc(C(=O)O)c2)cc1 -3.67%, Cc1cccc(OCC(=O)Nc2cccc(C(=O)NCC(C)C)c2)c1 -11.5%, COc1ccc(C2NS(=O)(=O)N=C2N)cc1 (stereo not given) -1.94%, CC(=O)C1C(=O)c2c(cccc2[N+](=O)[O-])C1=Nc1ccc(S(N)(=O)=O)cc1 (stereo not given) -10.1%, CCOC(=O)N1CCN(S(=O)(=O)c2ccc3c(c2)OCC(=O)N3)CC1 -10.4%, Cc1ccc(-c2cn(-c3ccccc3)c(=S)[nH]2)cc1C -10%, O=C(Nc1ccccc1N1CCCCC1)C1CCN(C(=O)c2ccc(Cl)cc2)CC1 -15.7%, CCOC(=O)c1c(NC(=O)CSc2nnc(-c3c[nH]c4ccccc34)n2C)sc2c1CCCC2 -23.8%, O=C(NCCCn1ccnc1)C(=O)NCC1OCCN1S(=O)(=O)c1cc(F)ccc1F (stereo not given) -8.72%, O=C(O)CCSc1nnc(-c2ccc3c(c2)OCO3)o1 1.52%, Cc1c(C(=O)c2no[n+]([O-])c2C(=O)c2cnn(C)c2C)cnn1C 12.6%, O=S(=O)(Nc1cccc(Oc2cnccn2)c1)c1ccc(F)cc1 -8.07%, CCOc1cc(/C=N/NC(=O)c2cccc(S(=O)(=O)N3CCOCC3)c2)ccc1OCC(=O)N(C)C -8.98%, Cc1ccc(-c2cc3c(N=O)c4ccccc4c-3n[nH]2)cc1 9.74%, CCCN(CCC)C(=O)CSc1nc2ccsc2c(=O)n1NC(=O)c1ccccc1 -0.911%, COc1cccc(C(c2sc3nc(C)nn3c2O)N2CCN(C(=O)c3ccco3)CC2)c1 (stereo not given) -17.6%, Cn1c(=O)c2ccccc2n(Cc2ccccc2Cl)c1=O -29.6%, O=C(CCl)NC(Cc1ccccc1)c1ccccc1 (stereo not given) 9.09%, COC(=O)c1cc(S(=O)(=O)NCCc2ccccc2)c[nH]1 -14.9%, O=C(CCl)N=c1sccn1Cc1ccc(Cl)cc1Cl -29.8%, Cc1ccc(S(=O)(=O)N2CCN(CC(=O)N/N=C\c3ccncc3)CC2)cc1 -9.13%, O=C(O)c1ccc2nc(-c3ccccc3)sc2c1 -4.16%, Cn1c(=O)c2c(SCC(=O)N3CCCc4ccccc43)nc(C3CC3)nc2n(C)c1=O -16.5%, Cc1ccc(C)c(NC(=O)COc2coc(CN3CCc4ccccc4C3)cc2=O)c1 -27.9%, Cc1ccc2[nH]c(=O)c(CN(C(=O)c3cccc([N+](=O)[O-])c3)C(C)C)cc2c1 -24.7%, O=C(Nc1ccc(S(=O)(=O)N2CCOCC2)cc1)c1ccc(Cl)cc1Cl -21.7%, COC(=O)c1nn(-c2ccc3c(c2)CCN3C(C)=O)cc1O 21.1%, Cc1cc(C)c2[nH]c(=O)c(C(c3nnnn3CC3CCCO3)N3CCC(C)CC3)cc2c1 (stereo not given) -26.5%, N=C(N)SCc1ccccc1Cl 19.3%, COc1ccc(C(=O)NCc2nnc(SCC(=O)N3CCC(C)CC3)o2)cc1OC -11.6%, O=C(Cn1nc2ccccc2n1)N/N=C/c1cc([N+](=O)[O-])ccc1O 6%, O=C(Oc1ccccc1Cl)c1ccc(-n2cncn2)nc1 -8.84%, COc1ccc(S(=O)(=O)N2CCCCCC2)cc1C(=O)OCC(=O)NC(C)(C)C -11.8%, Nc1ccccc1-c1nc2ccccc2s1 -7.02%, O=C(N1CCCCC1)N1CCN(S(=O)(=O)c2ccccc2)CC1 -11.3%, COc1ccc(S(=O)(=O)N2CCCC2)cc1C(C)C -16.1%, Cc1nc2sccn2c(=O)c1S(=O)(=O)Nc1ccc(N2CCOCC2)c(Cl)c1 -25.3%, COC(=O)c1cccc(NC(=O)CN2CCN(Cc3ccccc3)CC2)c1 2.65%, CN1CCc2c(sc(/N=C/c3cc(C(C)(C)C)ccc3O)c2C#N)C1 3.37%, COc1ccc2[nH]c3c(=O)n(CCCN4CCOCC4)cnc3c2c1 -12.4%, CCO/C(C)=C1/SC(=S)NC1=O 3.62%, c1ccc(OCCSc2nc3ccccc3o2)cc1 -18%, COc1cc(NC(=O)c2cc(C)nc3ccccc23)cc(OC)c1 -25.1%, COc1cccc(C(=O)c2c[nH]c(C(=O)NCc3ccco3)c2)c1 -5.49%, COc1ccc(CNC(=O)c2cnc3scc(C)n3c2=O)cc1 -20.1%, COc1ccc(Cl)cc1C(=O)NCC(=O)OCc1ccccc1 8.73%, O=C(CCNC(=O)c1ccc(Cl)cc1)Nc1ncccc1O -4.94%, CCCCOC(=O)CSCC(=O)Nc1cc(C)on1 2.2%, CCN(CC)S(=O)(=O)c1ccc2c(c1)c(=O)c(C(=O)NCc1ccco1)cn2C -6.4%, CC(=O)N(c1ccc2oc(=O)sc2c1)S(=O)(=O)c1ccc(C(=O)O)cc1 -1.71%, CCOC(=O)c1cc(S(=O)(=O)N2CCc3ccccc32)cn1C -12.5%, Fc1ccccc1N1CCN(Cc2cc(-c3ccccc3)on2)CC1 -10.8%, CCc1ccccc1NC(=O)CSc1nnc(-c2ccncc2)o1 -11.8%, COCCNC(=O)C(OC(=O)c1cccs1)c1ccccc1 (stereo not given) 2.58%, COc1ccc(CCNC(=O)CN(c2ccc(OC)c(OC)c2)S(C)(=O)=O)cc1OC -22.4%, CCC(NC(=S)NCc1ccccc1)C(=O)O (stereo not given) 29.3%, CCOCCn1c(SCC(=O)OCc2ccccc2)nc2c1c(=O)[nH]c(=O)n2C -11.3%, CC(C)c1nc2ccccc2c2nnc(SCC(=O)NCc3ccco3)n12 -7.5%, CC(=O)Nc1ccc(-c2cn3c(n2)SCC3)cc1 -4.99%, CC1(C)Cc2nc3[nH]c(=S)n(-c4ccccc4)c(=O)c3cc2CO1 -13.3%, Cc1ccc(S(=O)(=O)c2ccc(Oc3ccccc3)cc2)cc1 -11%, CC1CCCN(c2ncnc3c2cnn3-c2ccc(Cl)cc2)C1 (stereo not given) -10.3%, COc1ccc(Cn2nnnc2C(c2cc3cccc(C)c3[nH]c2=O)N2CCN(C)CC2)cc1 (stereo not given) 7.29%, CC(C)c1ccc(NC(=O)N(CCc2nc3ccccc3[nH]2)C2CCCC2)cc1 78.7%, CCCS(=O)(=O)N1CCc2cc(OC)c(OC)cc2C1 -3.49%, CCC(Sc1nc2cc(OC)c(OC)cc2c(=O)n1CCc1ccc(S(N)(=O)=O)cc1)C(=O)NCCOC (stereo not given) 16.7%, O=C(N/N=C/c1ccccn1)c1ccc([N+](=O)[O-])cc1 -24.2%, CN(C)c1ccc(CNc2ccc3c(c2)ncn3C(C)(C)C)cc1 -15.9%, COc1cccc(-n2nc(-c3ccnn3-c3cccc(Cl)c3)c(=O)n(C)c2=O)c1 -21.5%, CCOC(=O)c1cc2sccc2n1CC(=O)Nc1ccc(OC)cc1 -14.8%, Cc1cccc(-c2ocnc2C(=O)N2CCN(C(=O)c3cccs3)CC2)c1 -4.21%, CCOC(=O)c1c(C)nc2c(C)cccn12 -16.6%, CC(C)(C)C(=O)OCc1nc(-c2ccc3c(c2)OCCO3)cs1 9.21%, Cc1nn(C(C)(C)C)c(C)c1/C=N/OC(=O)Nc1ccc(Cl)c(Cl)c1 -12.2%, Nc1nc(CSC(=S)N2CCCCC2)nc(Nc2ccccc2)n1 -2.27%, NS(=O)(=O)c1ccc(NC2=CC(=O)C(=O)c3ccccc32)cc1 -43.6%, Cn1c(NC(=O)c2ccccc2NC(=O)C(C)(C)C)nc2ccccc21 -22.4%
